An excerpt weighted towards active compounds, which were near 18% of everything screened.
TDP1 cell noCPT = qHTS for Inhibitors of human tyrosyl-DNA phosphodiesterase 1 (TDP1): qHTS in cells in absence of CPT; hit rate 15% among 420,000; DT40 Tdp1-/- hTDP1 cells, no CPT, ATP luminescence, 48 h; Potency, µM (top dose mostly 46.2 µM), actives largely listed as inhibitors; also: nearly all actives have a fitted effect of over 55% in size
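Seeded 400 DT40-hTDP1 cells/well (vehicle DMSO, no 20 nM CPT); pinned compounds; ≥48 hr at 37 °C; CellTiter-Glo luminescence as viability measure.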
DT40 TDP1 CPT = growth inhibition of DT40 Tdp1-/-;hTDP1 cells with camptothecin (screen for TDP1 inhibitors); hit rate 12% among 420,000; Potency, µM (titrated, usually from 46.2 µM), usual class: inhibitors; chicken DT40 Tdp1-/-;hTDP1 cells + 20 nM CPT, ATP luminescence, 48 h; AID 686979; also: nearly all actives have a fitted effect of over 55% in size
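Chicken DT40 Tdp1-/- cells complemented with human TDP1, 400 cells/well, exposed to compounds plus 20 nM camptothecin for at least 48 h at 37 C; viability read as ATP content by CellTiter-Glo luminescence.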
PLK1 PBD inh = PLK1 (human) polo-box domain binding inhibition; Plk1 PBD binding of FITC phosphopeptide, fluorescence polarization; Potency, µM, most hits filed as inhibitors; hit rate 2.8% among 360,000; also: series mostly up to about 57 µM; nearly all actives have a fitted effect of over 65% in size
Target sequence (P53350 whole entry, looked up, the tested form may be a part): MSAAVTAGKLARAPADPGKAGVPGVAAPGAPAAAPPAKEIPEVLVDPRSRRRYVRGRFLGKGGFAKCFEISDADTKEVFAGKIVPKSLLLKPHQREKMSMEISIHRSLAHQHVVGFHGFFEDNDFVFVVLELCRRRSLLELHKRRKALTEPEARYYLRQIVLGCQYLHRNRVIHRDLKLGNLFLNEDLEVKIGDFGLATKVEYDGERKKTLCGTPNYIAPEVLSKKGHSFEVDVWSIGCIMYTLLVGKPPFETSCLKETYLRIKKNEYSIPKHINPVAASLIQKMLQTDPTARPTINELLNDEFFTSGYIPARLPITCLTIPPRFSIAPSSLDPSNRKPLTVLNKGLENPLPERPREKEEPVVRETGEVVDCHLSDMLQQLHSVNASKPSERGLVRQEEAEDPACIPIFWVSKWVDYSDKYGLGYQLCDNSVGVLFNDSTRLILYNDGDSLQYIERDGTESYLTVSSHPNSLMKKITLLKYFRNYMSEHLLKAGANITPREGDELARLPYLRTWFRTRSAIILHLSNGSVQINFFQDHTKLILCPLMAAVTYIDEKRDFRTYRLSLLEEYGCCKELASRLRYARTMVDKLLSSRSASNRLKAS
GCN5L2 inh = blocks human GCN5L2 histone acetyltransferase. Q92830. GCN5L2 HAT assay, ThioGlo1 CoA-SH fluorescence. Potency, µM (titrated, usually from 58.9 µM), actives largely listed as inhibitors. hit rate 0.21% among 390,000. AID 504327
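Preincubate 20nM GCN5L2 with compound 15 min, RT → add 50uM ThioGlo1 + 75uM H3(1-25) + 70uM acetyl-CoA → read fluorescence 0 and 20 min. Primary qHTS; fluorescent artifacts likely.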
TDP1 block = TDP1 (human) enzyme inhibition; Q9NUW8; AID 485290; recombinant TDP1, AlphaScreen DNA substrate cleavage; Potency, µM (titrated, usually from 130 µM), hits mostly inhibitors; hit rate 0.28% among 350,000; also: nearly all actives have a fitted effect of over 40% in size
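Signal: AlphaScreen proximity between streptavidin donor and anti-FITC acceptor beads on intact substrate. Reaction: Tdp1 1 nM, substrate 15 nM final, 5 min RT after 15 min compound preincubation.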
VDR inh = inhibitors of human vitamin D receptor; P11473; VDR-SRC2-3 peptide fluorescence polarization, 2 h; Potency, µM, actives largely listed as inhibitors; hit rate 0.93% among 400,000
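VDR–SRC2-3 interaction, FP format. Cmpds 23 nl via pintool, brief spin, 2 h ambient incubation.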
Numbers stand for hits; - = inactive; ? = inconclusive; . = no result given; [ ] = dose if it differs, or a comment. Calls follow the shape of the dose curve; as a rule, active = well fitted curve in the direction sought with a large enough effect; inconclusive = small, poorly fitted or top-dose-only effect, or another doubt; inactive = no such curve, though single readings can be large; an effect the other way counts as inactive or inconclusive.

SMILES	TDP1 cell noCPT	DT40 TDP1 CPT	PLK1 PBD inh	GCN5L2 inh	TDP1 block	VDR inh
O=C(c1cnc2ccc3ccccc3c2c1)c1cc(F)ccc1O	?	7.31µM	-	-	.	-
COc1cccc2oc3ccc(C#Cc4ccccn4)cc3c(=O)c12	?	12µM	-	-	.	-
Nc1cc(S(=O)(=O)O)ccc1O	.	.	.	.	-	.
CSc1cccc(NC(=O)C2CCCN2S(=O)(=O)c2ccc(Br)s2)c1 (stereo not given)	23.1µM	?	-	-	-	-
CCc1ccccc1NC(=O)Cn1nc2c3cc(F)ccc3n(Cc3cccc(C)c3)cc-2c1=O	-	-	.	-	-	-
CC1=C(C(=O)OC(C)C)C(c2cccc(F)c2)n2ncnc2N1 (stereo not given)	16µM	15µM	-	-	-	-
CCC(=O)N1c2nc(-c3ccco3)nn2C2(CCCCC2)[C@@H]2CCCC[C@@H]21	?	?	.	-	-	-
CCOc1ccccc1CNC(=O)CCc1cn(CC)c2ccccc12	?	?	-	-	.	-
COc1cc(C(=O)NCCOc2ccccc2)cc(OC)c1OC	-	-	-	?	.	-
Cc1csc2nc(-c3cccc(NC(=O)c4cccc(F)c4)c3)cn12	18.4µM	18.4µM	.	-	-	-
CCC(C(=O)Nc1ccccc1)n1nc(-c2cc(C)ccc2C)ccc1=O (stereo not given)	-	?	.	-	-	-
O=C(OCc1ccco1)c1ccc2c(c1)N(Cc1ccc([N+](=O)[O-])cc1)C(=O)c1ccccc1S2	.	.	.	-	-	-
COc1ccccc1N1CCN(c2ncnc3c2c(-c2ccccc2)cn3-c2cccc(Cl)c2)CC1	?	?	.	-	-	-
CCOC(=O)c1sc(=S)n(-c2ccc3c(c2)OCO3)c1N	-	?	13µM	?	-	?
CN(C)CC#Cc1cccc(-c2nc(C(=O)O)cc3c2[C@@H](CCO)N(S(=O)C(C)(C)C)C3)c1 (stereo not given in full)	-	-	-	.	.	.
Clc1ccccc1CO/N=C1\CCCc2nonc21	-	-	-	-	-	-
COCCOC(=O)c1c(C)oc2ccc(O)c(CN3CCC(C)CC3)c12	-	-	-	-	-	-
O=C(Cn1ncc2c3ccccc3n(Cc3ccc(F)cc3)c2c1=O)N1CCN(c2ncccn2)CC1	16µM	18µM	-	-	-	-
CC1CCCCN1S(=O)(=O)c1ccc(C(=O)Nc2nnc(C3CC3)o2)cc1 (stereo not given)	?	16µM	-	-	-	-
CCC(=O)N1CCc2cc(S(=O)(=O)NC(C(=O)NCCc3cccc(C)c3)C(C)C)ccc21 (stereo not given)	-	-	.	-	-	-
CC(C)(C)c1ccc(CNc2cc(N3CCOCC3)ccc2[N+](=O)[O-])cc1	?	?	-	-	-	?
COc1ccc(-c2csc(C(C)(O)c3cccc(F)c3)n2)cc1 (stereo not given)	13µM	18µM	-	.	.	.
CC(=O)c1ccc(Nc2cc(C)nc3ccc(C)cc23)cc1	?	?	-	-	-	-
CC(C)(C)c1ccc(N2C[C@@H](COc3ccc(C(=O)O)cc3)CC2=O)cc1	.	.	.	-	-	-
CC(C)C[C@H]1CN([C@@H](CC(C)C)CN2CCC[C@@H]2CN2C(=S)NC[C@@H]2Cc2ccc(O)cc2)C(=S)N1CC1CCCCC1	16.4µM	?	-	.	.	.
SMILES	TDP1 cell noCPT	DT40 TDP1 CPT	PLK1 PBD inh	GCN5L2 inh	TDP1 block	VDR inh
CCc1nc2c(OCc3ccc(C(F)(F)F)cc3)cccn2c1N(C=O)Cc1ccc(OC)cc1	16µM	21µM	-	.	.	.
CCOC(=O)c1cc2c(=O)n3ccccc3nc2n(Cc2ccco2)c1=NC(=O)c1ccc(Br)cc1	-	18.4µM	.	-	-	89.1µM
O=C(CCCCCCCC(=O)c1ccccc1)c1ccccc1	-	?	-	-	.	-
CC(C)c1cc(C(=O)Nc2sc3c(c2C#N)CCC3)no1	23µM	?	24µM	-	-	-
Cc1cccc(C(=O)Nc2nnc(S(=O)(=O)N3CCCc4ccccc43)s2)c1	16µM	?	.	-	-	-
Cc1ccc2nc(CSc3nnc(NC(=O)c4ccc(C(C)(C)C)cc4)s3)cc(=O)n2c1	-	-	.	-	-	-
O=C(CSc1ncnc2c1cnn2-c1ccccc1)NC1CCS(=O)(=O)C1 (stereo not given)	8.2µM	-	-	-	-	-
COc1ccc(/C=C/N(CCc2ccc(OC)c(OC)c2)C(=O)C(F)(F)F)cc1	.	.	.	.	-[21 µM]	.
C/C(=N\Nc1nc2ccccc2[nH]1)c1cc2ccccc2o1	18µM	?	-	-	-	-
CCCCCCN1C[C@@H](O)[C@H](n2cc(COC(=O)c3ccccc3)nn2)C[C@@H]1c1ccc(C)cc1	21µM	21µM	-	.	.	.
COc1cc2cc(C(=O)N(C)Cc3ccccc3)[nH]c2cc1OC	-	-	-	-	.	-
CCN1CCSc2ccc(C(=O)NCc3ccc(OC(C)C)cc3)cc21	?	?	-	-	-	-
COC(=O)c1ccc(C)c(NS(=O)(=O)c2ccc(OC)cc2)c1	0.231µM	0.291µM	-	-[0.501 µM]	-	-
CCCCc1ccc(S(=O)(=O)N2CCN(C(=O)c3ccco3)CC2)cc1	8.2µM	?	-	-	-	-
C[N+](C)(C)CC(O)CC(=O)[O-] (stereo not given)	-	-	.	.	.	.
CC(C)(C)c1cc(C(=O)CCN2CCOCC2)cc(C(C)(C)C)c1O	7.3µM	4.6µM	?	-	.	50µM
CN(Cc1ccc(Cl)cc1)C(=O)c1ccccc1SCC(=O)N1CCCC1	?	?	-	-	-	-
CCOc1ccc(CNC(=O)c2ccc(NC(=O)N3CCSc4ncccc43)cc2)cc1OC	?	?	.	-	-	-
CC(C)C[C@H](NC(=O)[C@@H](Cc1c[nH]c2ccccc12)NC(=O)[C@H](Cc1ccc(O)cc1)NC(=O)[C@H](CO)NC(=O)[C@H](Cc1c[nH]c2ccccc12)NC(=O)[C@H](Cc1cnc[nH]1)NC(=O)[C@@H]1CCC(=O)N1)C(=O)N[C@@H](CCCN=C(N)N)C(=O)N1CCC[C@H]1C(=O)NCC(N)=O	.	.	.	-	-	-
CCN(CC)CCNC(=O)c1ccc(NC(=O)c2ccccc2-c2ccc(C(F)(F)F)cc2)cc1	?	18µM	-	-	.	-
Cc1ccc(CNC(=O)Cc2c(C)c3c(cc(C)c4c(C)coc43)oc2=O)cc1	-	-	.	-	-	-
O=C(CCn1c(=O)c2ccccc2n(CC(=O)NCCC2=CCCCC2)c1=O)NCc1ccco1	?	-	-	-	-	-
COc1ccc([C@@H]2CC(=O)c3c(O)cc(O[C@@H]4O[C@H](CO)[C@@H](O)[C@H](O)[C@H]4O[C@@H]4O[C@@H](C)[C@H](O)[C@@H](O)[C@H]4O)cc3O2)cc1	.	.	.	-	-	-
COc1ccc(C(=O)c2ccc(OC)c(OC)c2OC)cc1	3.7µM	3.7µM	-	.	.	-

Screening results (PubChem BioAssay)
